# In PubChem BioAssay:
# Several values for one entry are separate records, joined by “and”; a condition that tells them apart may be missing. Equal values may be shown once. Values without a mark were called inactive. Activity calls are given as the source filed them. Rule as the data show it, unless noted: active = inhibition above about 42%; inactive = the rest.
# Columns and labels:
# [1] = molecular target: Nuclear receptor coactivator 3 (Homo sapiens) (UniProt Q9Y6Q9); assay: SRC3 coactivator transcriptional activity inhibitors, confirmation, cell-based, luminescence, quadruplicate (AID 588792;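 active = mean inhibition over 43.08%, the solvent-only control mean plus 3 SD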;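 also: 0% = DMSO treated cells and 100% = gossypol at 36 µM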); settings: HEK293 GAL4-SRC3 luciferase reporter, at 3.6 µM, stronger effect = higher value
# Sequence of Nuclear receptor coactivator 3 (Homo sapiens) (Q9Y6Q9 whole entry, looked up, the tested form may be a part): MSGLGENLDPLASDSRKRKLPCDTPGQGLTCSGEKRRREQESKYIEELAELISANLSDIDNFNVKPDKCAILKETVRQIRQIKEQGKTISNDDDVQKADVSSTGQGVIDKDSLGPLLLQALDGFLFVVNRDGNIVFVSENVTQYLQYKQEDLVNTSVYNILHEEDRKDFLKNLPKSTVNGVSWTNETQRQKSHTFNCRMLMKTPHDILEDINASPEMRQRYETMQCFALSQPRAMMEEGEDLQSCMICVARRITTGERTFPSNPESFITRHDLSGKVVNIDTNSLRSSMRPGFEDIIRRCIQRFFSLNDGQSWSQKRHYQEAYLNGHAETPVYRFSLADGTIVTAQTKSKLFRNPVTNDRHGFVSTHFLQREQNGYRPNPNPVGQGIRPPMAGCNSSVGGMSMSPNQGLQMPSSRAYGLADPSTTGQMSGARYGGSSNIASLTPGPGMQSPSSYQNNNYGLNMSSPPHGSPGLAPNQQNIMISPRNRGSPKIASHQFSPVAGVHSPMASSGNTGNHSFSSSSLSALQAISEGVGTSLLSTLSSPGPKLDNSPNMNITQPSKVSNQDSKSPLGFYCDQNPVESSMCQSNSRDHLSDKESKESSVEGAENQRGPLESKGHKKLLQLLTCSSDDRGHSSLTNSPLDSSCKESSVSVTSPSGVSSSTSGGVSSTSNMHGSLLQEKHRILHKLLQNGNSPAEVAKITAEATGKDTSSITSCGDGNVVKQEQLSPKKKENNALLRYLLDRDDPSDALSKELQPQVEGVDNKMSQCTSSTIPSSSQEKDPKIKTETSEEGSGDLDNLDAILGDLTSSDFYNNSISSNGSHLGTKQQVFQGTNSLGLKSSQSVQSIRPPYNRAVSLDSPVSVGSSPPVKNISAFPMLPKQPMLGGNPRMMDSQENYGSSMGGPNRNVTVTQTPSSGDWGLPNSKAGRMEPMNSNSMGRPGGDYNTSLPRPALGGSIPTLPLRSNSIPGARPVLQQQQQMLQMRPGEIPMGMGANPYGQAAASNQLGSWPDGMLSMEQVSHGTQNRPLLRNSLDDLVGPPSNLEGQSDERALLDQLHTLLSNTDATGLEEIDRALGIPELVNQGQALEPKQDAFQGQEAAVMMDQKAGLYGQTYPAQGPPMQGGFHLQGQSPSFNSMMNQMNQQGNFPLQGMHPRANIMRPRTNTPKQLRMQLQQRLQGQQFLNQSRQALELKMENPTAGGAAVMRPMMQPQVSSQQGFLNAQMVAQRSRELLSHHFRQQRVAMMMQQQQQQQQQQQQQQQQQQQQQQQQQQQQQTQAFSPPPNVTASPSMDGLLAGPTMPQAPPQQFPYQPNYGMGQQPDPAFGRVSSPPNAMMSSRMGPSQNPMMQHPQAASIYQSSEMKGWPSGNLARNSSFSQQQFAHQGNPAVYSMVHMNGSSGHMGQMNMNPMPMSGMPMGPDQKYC
# [2] = test system: transactivating tegument protein VP16 (Human herpesvirus 1), Gal4-VP16 luciferase reporter; assay: VP16 transactivation inhibitors, counter-screen for SRC3 inhibitor project, cell-based, luminescence, high throughput (AID 588794; in the data active = inhibition above about 30%); settings: mammalian cells, VP16-driven luciferase reporter luminescence; at 3.6 µM; stronger effect = higher value
# [3] = molecular target: Nuclear receptor coactivator 1 (Homo sapiens) (UniProt Q15788); assay: SRC1 coactivator transcriptional activity inhibitors, confirmation, cell-based, luminescence, quadruplicate (AID 588820;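 active = mean inhibition above 46.68%, the untreated control wells mean plus 3 SD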;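 also: 0% = DMSO wells and 100% = gossypol 36 µM treated wells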); settings: HEK293 GAL4-SRC1 luciferase reporter, at 3.6 µM, stronger effect = higher value
# Sequence of Nuclear receptor coactivator 1 (Homo sapiens) (Q15788 whole entry, looked up, the tested form may be a part): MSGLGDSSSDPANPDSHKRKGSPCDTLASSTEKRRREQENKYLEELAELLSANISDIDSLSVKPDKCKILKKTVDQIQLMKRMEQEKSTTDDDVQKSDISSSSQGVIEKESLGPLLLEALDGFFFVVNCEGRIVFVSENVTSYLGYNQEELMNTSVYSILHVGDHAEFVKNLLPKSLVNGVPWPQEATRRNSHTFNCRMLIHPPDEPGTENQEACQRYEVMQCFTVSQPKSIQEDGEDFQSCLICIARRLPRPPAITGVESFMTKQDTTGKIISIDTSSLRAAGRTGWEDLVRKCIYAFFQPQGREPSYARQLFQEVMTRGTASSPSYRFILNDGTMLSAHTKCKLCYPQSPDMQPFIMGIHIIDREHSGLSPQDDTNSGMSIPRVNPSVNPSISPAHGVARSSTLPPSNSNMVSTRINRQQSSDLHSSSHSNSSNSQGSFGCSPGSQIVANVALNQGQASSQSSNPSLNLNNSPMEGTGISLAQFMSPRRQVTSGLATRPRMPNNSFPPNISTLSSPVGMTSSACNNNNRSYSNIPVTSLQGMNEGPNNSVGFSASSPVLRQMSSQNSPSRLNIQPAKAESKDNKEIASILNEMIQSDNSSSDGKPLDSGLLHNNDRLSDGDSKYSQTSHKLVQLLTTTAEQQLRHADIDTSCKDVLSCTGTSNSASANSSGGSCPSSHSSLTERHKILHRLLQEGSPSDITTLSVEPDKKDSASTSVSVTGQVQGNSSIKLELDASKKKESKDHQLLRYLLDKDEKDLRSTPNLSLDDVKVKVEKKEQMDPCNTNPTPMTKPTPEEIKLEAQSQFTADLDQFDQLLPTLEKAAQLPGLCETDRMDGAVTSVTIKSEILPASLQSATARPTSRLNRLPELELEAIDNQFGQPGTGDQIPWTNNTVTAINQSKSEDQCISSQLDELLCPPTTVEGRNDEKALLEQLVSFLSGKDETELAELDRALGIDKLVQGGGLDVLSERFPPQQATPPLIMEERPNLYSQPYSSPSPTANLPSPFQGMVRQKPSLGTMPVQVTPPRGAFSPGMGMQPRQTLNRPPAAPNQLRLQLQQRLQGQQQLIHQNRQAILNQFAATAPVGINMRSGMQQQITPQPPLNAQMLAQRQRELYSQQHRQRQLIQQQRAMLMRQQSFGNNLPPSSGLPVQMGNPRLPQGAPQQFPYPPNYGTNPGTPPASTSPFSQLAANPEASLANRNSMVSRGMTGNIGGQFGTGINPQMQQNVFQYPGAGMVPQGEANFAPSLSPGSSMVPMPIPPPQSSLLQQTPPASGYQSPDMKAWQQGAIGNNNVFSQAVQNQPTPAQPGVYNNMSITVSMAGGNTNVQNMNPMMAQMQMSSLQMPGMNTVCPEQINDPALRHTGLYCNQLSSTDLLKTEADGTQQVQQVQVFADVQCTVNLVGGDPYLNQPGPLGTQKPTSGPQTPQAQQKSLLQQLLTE
# [4] = VP16 transactivation inhibitors, counter-screen for SRC1 inhibitor project, cell-based, luminescence, high throughput (AID 588824; in the data active = inhibition above about 25%); settings: cell-based VP16 transactivation luciferase luminescence; at 3.6 µM; stronger effect = higher value
# [5] = StAR promoter reporter inhibitors, counter-screen for LRH-1 inverse agonist project, cell-based, luminescence, high throughput (AID 651611; in the data active = inhibition above about 28%); settings: StAR promoter luciferase reporter counterscreen, at 3.6 µM, stronger effect = higher value
# [6] = molecular target: Nuclear receptor subfamily 5 group A member 2 (Homo sapiens) (UniProt O00482); assay: LRH-1 (NR5A2) inverse agonists, retest, confirmation, cell-based, luminescence (AID 651613); settings: cell-based LRH-1 luciferase reporter, inverse agonism; at 3.6 µM; stronger effect = higher value;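 also: HEK293T cells co-transfected with LRH-1 and StAR promoter luciferase reporter; 0% = vehicle wells and 100% = parental cells lacking receptor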
# Sequence of Nuclear receptor subfamily 5 group A member 2 (Homo sapiens) (O00482 whole entry, looked up): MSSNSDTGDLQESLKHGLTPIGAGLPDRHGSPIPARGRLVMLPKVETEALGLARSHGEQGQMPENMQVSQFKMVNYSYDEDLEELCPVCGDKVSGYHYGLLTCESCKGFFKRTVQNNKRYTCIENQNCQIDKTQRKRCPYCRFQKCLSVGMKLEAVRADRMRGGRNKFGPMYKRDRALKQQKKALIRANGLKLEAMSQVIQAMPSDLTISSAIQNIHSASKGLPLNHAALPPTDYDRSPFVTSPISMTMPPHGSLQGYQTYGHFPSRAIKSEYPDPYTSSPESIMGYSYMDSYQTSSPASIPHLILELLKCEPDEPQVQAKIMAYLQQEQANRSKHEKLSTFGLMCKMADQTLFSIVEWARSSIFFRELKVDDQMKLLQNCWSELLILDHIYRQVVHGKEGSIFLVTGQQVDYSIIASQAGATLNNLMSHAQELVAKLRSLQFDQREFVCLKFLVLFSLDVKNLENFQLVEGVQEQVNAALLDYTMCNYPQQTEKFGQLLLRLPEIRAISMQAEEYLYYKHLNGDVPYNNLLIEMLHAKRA
# [7] = molecular target: Steroidogenic factor 1 (Homo sapiens) (UniProt Q13285); assay: SF1 (NR5A1) inverse agonists, counter-screen for LRH-1 inverse agonist project, cell-based, luminescence, high throughput (AID 651614; in the data active = inhibition above about 44%;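 also: cells cotransfected with StAR promoter reporter and SF1 expression vector; 0% = vehicle on cells with receptor and 100% = vehicle on cells lacking receptor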); settings: cell-based SF1 luciferase reporter, at 3.6 µM, stronger effect = higher value
# Sequence of Steroidogenic factor 1 (Homo sapiens) (Q13285 whole entry, looked up, the tested form may be a part): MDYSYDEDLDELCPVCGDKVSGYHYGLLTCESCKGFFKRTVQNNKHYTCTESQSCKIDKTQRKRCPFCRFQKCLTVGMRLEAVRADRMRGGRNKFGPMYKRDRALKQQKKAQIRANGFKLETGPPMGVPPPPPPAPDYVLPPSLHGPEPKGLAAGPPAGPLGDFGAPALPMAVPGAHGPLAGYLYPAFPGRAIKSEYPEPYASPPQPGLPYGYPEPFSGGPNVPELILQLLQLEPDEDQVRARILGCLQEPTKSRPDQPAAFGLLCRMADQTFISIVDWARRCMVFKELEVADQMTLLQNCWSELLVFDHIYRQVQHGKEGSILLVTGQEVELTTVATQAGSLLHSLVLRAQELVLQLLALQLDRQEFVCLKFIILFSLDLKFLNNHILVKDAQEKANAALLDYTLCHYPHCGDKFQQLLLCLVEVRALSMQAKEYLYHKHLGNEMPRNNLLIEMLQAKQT
# [8] = VP16 transactivation reporter inhibitors, counter-screen for LRH-1 inverse agonist project, cell-based, luminescence, high throughput (AID 651615; in the data active = inhibition above about 33%); settings: Gal4-VP16 luciferase reporter cells, at 3.6 µM, stronger effect = higher value
SMILES,inhibition [1],inhibition [2],inhibition [3],inhibition [4],inhibition [5],inhibition [6],inhibition [7],inhibition [8]
CCN1/C(=C/C(C)=C/c2sc3ccccc3[n+]2CC)Sc2ccccc21,80.9% (active),84.2% (active),58.4% (active),81.6% (active),77% (active) and 81.8% (active),107% (active) and 106% (active),89.7% (active) and 93.3% (active),88.1% (active) and 89.4% (active)
CCC[N+]1(CC#CCC(c2ccccc2)c2ccccc2)CCCCC1,28.8%,40.3% (active),21.4%,53.2% (active),24.2%,104% (active),67.9% (active),73.6% (active)
COc1cccc(Cn2c(NCc3cccnc3)nc3c2c(=O)n(C)c(=O)n3C)c1,50.8% (active),41.3% (active),58.1% (active),38% (active),59.4% (active),55.5% (active),50.3% (active),62.8% (active)
COc1ccc(CCNC(=O)c2nnn(-c3ccc4c(c3)OCCO4)c2N)cc1OC,31.7%,2.53%,13.1%,-6.95%,44.7% (active),-26.3%,29%,-16.9%
COc1ccc(/C=C/c2cc(-c3ccc(C)cc3)o[n+]2C)cc1,65.6% (active),74.6% (active),56.2% (active),71.5% (active),62.3% (active),98.9% (active),89.8% (active),83.6% (active)
CCc1nc(N)nc(N)c1-c1ccc(N(C)Cc2ccccc2)c([N+](=O)[O-])c1,63.5% (active),54.7% (active),69.4% (active),60.4% (active),71.8% (active),69.6% (active),65.9% (active),64.1% (active)
